Each structure is given as a SMILES string. “And” between values parts separate entries of the source, which are not always exact repeats. Equal entries are not always repeated. About 2,600 (16%) of roughly 16,000 compounds were called active. About 20% were inconclusive and are not listed. A selection follows. Unmarked numbers belong to inactive results. The call rests on the fitted dose curve; in most records, active means well fitted curve in the direction sought with a large enough effect; inconclusive means small, poorly fitted or top-dose-only effect, or effect the other way; inactive means no such curve, though single readings can be large or run the other way.
On the % scale 0 is the no-effect control and ±100 the full control effect.

Chain of Cytochrome P450 2D6 (Homo sapiens) (P10635 whole entry, looked up): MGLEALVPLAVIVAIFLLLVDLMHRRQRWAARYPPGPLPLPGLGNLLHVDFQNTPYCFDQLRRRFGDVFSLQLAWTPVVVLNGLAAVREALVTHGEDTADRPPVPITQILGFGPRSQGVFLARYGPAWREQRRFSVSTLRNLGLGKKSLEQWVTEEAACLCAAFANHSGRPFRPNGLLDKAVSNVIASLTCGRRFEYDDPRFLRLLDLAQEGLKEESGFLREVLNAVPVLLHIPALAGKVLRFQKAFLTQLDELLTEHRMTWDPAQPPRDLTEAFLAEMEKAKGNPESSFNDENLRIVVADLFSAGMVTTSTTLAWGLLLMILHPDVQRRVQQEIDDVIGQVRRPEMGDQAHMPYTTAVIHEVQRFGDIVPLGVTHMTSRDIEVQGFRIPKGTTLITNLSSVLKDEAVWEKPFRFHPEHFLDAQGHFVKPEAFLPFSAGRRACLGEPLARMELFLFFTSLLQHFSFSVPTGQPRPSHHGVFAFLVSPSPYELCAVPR

This test concerns the target Cytochrome P450 2D6 (Homo sapiens) (UniProt P10635). The experiment in a line: Cytochrome panel assay with activity outcomes. The settings on record: recombinant CYP, pro-luciferin dealkylation, luminescence, p450-cyp2d6; series mostly up to 57.1 µM.
As a reminder, the AC50 is the concentration at which the activity in the assay is half-maximal. As for `N#Cc1ccc(CN2CCCC3(CCN(C(=O)c4cccc(F)c4)CC3)C2)cc1`, the AC50 result is “inactive”. Still for that read-out and setting: next, `CCC(C#CCN1CCCCC1)(CC)OCCC#N`: “inactive”. The same measure, in the same setting: the same measure for `Nc1nnc(SCCOc2cccc(Br)c2)s1`: 11.2 µM (active); for `Cc1cc(C)nc(NS(=O)(=O)c2ccc(N)cc2)n1`: “inactive”. With `O=C1C[C@@H](O)[C@@H](O)[C@H]2[C@@H]3C(=O)N(Cc4ccc5c(c4)OCO5)C(=O)[C@@H]3CC[C@H]12`, the activity, negative = inhibition was 14% [at 11.4 µM] and -16.6% [at 11.4 µM]. On the same count and under the same terms, next, `COC(=O)[C@@H]1CC[C@H](C)[C@@H](c2ccc(C)cc2)N1C(=O)c1ccc(/C=N\OC[C@@H](O)COCc2ccco2)cc1`: -0.0575% [at 11.4 µM]. `N=c1nc(N2CCCCC2)cc(N)n1O`: the AC50 result is “inactive”. With `CN(C)c1ccc(-c2nc(NCCc3cnc[nH]3)c3ccccc3n2)cc1`, the AC50 was 7.94 µM (active). Consider `Brc1ccc(/C=C/C=N/Nc2nc3ccccc3s2)cc1`, for which the AC50 result is “inactive”. On to `Cc1ccc(C2C(C=Nc3c(C)n(C)n(-c4ccccc4)c3=O)=C(c3ccccc3)Oc3ccccc32)cc1` (stereo not given), for which the AC50 result is “inactive”.

As to `O=C(Nc1ccc(-c2cn3ccccc3n2)cc1)c1cc(Br)ccc1O`, the activity, negative = inhibition was -3.93% [at 11.4 µM]. As to `O=C(Cc1ccccc1)Nc1nc2ccc(Cl)cc2c2nc(-c3ccco3)nn12`, the AC50 is 10 µM (active).

On to `CN(Cc1ccccc1)C(=O)CC(c1ccccc1)c1cc(Cl)ccc1O` (stereo not given), for which the AC50 is 8.91 µM (active).

Take `COc1ccc2[nH]cc(CCNc3cc(-c4ccccc4C)ncn3)c2c1`: the AC50 was 7.94 µM (active). The same measure, in the same setting: next, `CCOC(=O)c1cnn(-c2nc(-c3ccc(F)cc3)cs2)c1C(F)(F)F`: “inactive”; `CC1CCN(S(=O)(=O)c2ccc3c(c2)C(=NO)c2cc(S(=O)(=O)N4CCC(C)CC4)ccc2-3)CC1`: “inactive”; `N#CCCn1c(=O)c(CCc2ccccc2)nc2cnc(Oc3cccc(Cl)c3)nc21`: “inactive”. Regarding `COCn1c2ccccc2c2nnc(C(C)=O)nc21`, the activity, negative = inhibition is -15.8% [at 11.4 µM] and -6.91% [at 11.4 µM].

In the case of `Cn1c(=O)c2[nH]c(CCC(=O)O)nc2n(C)c1=O`, the activity, negative = inhibition was -4.99% [at 11.4 µM].

Take `O=C(O)C[n+]1ccccc1`: the activity, negative = inhibition was -8.09% [at 11.4 µM]. Take `COC(=O)C(C)Sc1ccc2nnc(-c3ccc(F)cc3)n2n1` (stereo not given): the AC50 entry is “inactive”. As for `Cc1ccc(C(=O)NC2CCCCC2)cc1`, the AC50 entry was “inactive”. Still for that read-out and setting: the same measure for `C/C(CC(=O)NCc1ccco1)=N\NC(=O)Cc1cccc2ccccc12`: “inactive”; for `Cc1ccc(S(=O)(=O)c2cc(N3CCOCC3)nc(-c3ccccc3)n2)cc1`: “inactive”.

`C(=Nc1cnc2ccccc2c1)c1ccc2ccccc2n1`: the activity, negative = inhibition is 1.16% [at 11.4 µM]. With `COC(=O)C1=C(C)NC(C)=C(C(=O)OCCSc2ccccc2)[C@@H]1C`, the AC50 is 25.1 µM (active). The same measure, in the same setting: next, `c1ccc(N2CCN(CCCOc3ccc4c(c3)OCO4)CC2)cc1`: 0.126 µM (active). With `CS(=O)(=O)N1CC(C(=O)NC2CC2)Oc2ccc(Cl)cc21` (stereo not given), the AC50 entry is “inactive”. Same read-out and setting: the same measure for `N#Cc1ccc(CN2CCCC3(CCN(C(=O)c4ccncc4)CC3)C2)cc1`: “inactive”; for `COC(=O)C(CCSC)NC(=O)c1cccc([N+](=O)[O-])c1` (stereo not given): “inactive”. On the same count and under the same terms, the same measure for `O=C(c1ccncc1)N1CCC2(CC1)CN(C(c1ccccc1)c1ccccc1)C2`: 0.0251 µM (active); for `COCCn1c(=O)c(C)nc2cncnc21`: “inactive”; for `O=C(CS(=O)c1cccc(C(F)(F)F)c1)Nc1ccccc1Cl` (stereo not given): “inactive”. On the same count and under the same terms, the same measure for `COc1ccc(-n2c(C)n[nH]c2=O)cc1OC`: “inactive”; for `O=C(NCC1CCCO1)/C(=C\c1ccco1)NC(=O)c1ccccc1` (stereo not given): “inactive”; for `C[C@@]12CCC(=O)C=C1CC[C@H]1[C@H]3CC[C@](O)(C(=O)CO)[C@]3(C)CC(=O)[C@@H]12`: “inactive”. Regarding `c1cncc(CNc2nc(-c3ccoc3)nc3ccccc23)c1`, the AC50 is 5.01 µM (active). Take `O=c1[nH]cc(CS(=O)(=O)Cc2c[nH]c(=O)[nH]c2=O)c(=O)[nH]1`: the activity, negative = inhibition was -1.45% [at 11.4 µM]. On to `CCc1cc(Cl)c(OC)c(C(=O)NC[C@@H]2CCCN2CC)c1O`, for which the AC50 is 0.0501 µM (active). On the same count and under the same terms, the same measure for `O=C(OCCN1CCCCC1)c1c[nH]c2ccccc12`: “inactive”.

For `CCOc1ccc(NC(=O)c2ccc(Br)o2)c([N+](=O)[O-])c1`, the AC50 entry was “inactive”. The same measure, in the same setting: the same measure for `Fc1ccc(-c2ccnc3nc(N4CCOCC4)nn23)cc1`: “inactive”; for `Cc1ccc(/C=C2\SC(=S)N(CCCC(=O)Nc3ccccn3)C2=O)cc1`: “inactive”. Still for that read-out and setting: the same measure for `C=C[C@@]1(C)CC(=O)[C@@]2(O)[C@@]3(C)[C@@H](O)CCC(C)(C)[C@@H]3[C@H](OC(=O)CCN(C)C)[C@H](OC(C)=O)[C@@]2(C)O1`: “inactive”. On the same count and under the same terms, next, `Cc1ncc([N+](=O)[O-])n1CCOC(=O)NC(NCc1ccccc1)C(Cl)(Cl)Cl` (stereo not given): “inactive”; `N#CC(c1ccc(Cl)cc1)(c1ncc(C(F)(F)F)cc1Cl)N1CCOCC1` (stereo not given): “inactive”; `CCC1C(=O)OCC1Cc1cncn1C` (stereo not given): “inactive”. Take `Cc1n[nH]c(C)c1S(=O)(=O)N1CCOCC1`: the AC50 entry is “inactive”.

As for `CN(C)c1ccc(/C=N\NC(=O)c2cnc3ccccc3c2)cc1`, the activity, negative = inhibition is 5.04% [at 11.4 µM]. Turning to `COc1cccc(CNCCc2c[nH]c3ccccc23)c1OCc1ccccc1F`, the AC50 was 0.282 µM (active). Same read-out and setting: the same measure for `CNc1nc(NCCOC23CC4CC(CC(C4)C2)C3)nc(OCC(F)(F)F)n1`: “inactive”. The same measure, in the same setting: next, `Cn1c(=O)c2[nH]c(-c3ccc(S(=O)(=O)O)cc3)nc2n(C)c1=O`: “inactive”.

Turning to `CCN1CCC[C@H]1CNC(=O)c1cc(S(N)(=O)=O)ccc1OC`, the activity, negative = inhibition was -18.3% [at 25.6 µM].

Consider `O=C(Nc1cccc2ccccc12)/C(=C/c1ccc([N+](=O)[O-])cc1)NC(=O)c1ccccc1`, for which the AC50 entry was “inactive”. On to `CCc1ccc2c(c1)c(N=NC1=NC(=O)CS1)c(O)n2CC`, for which the AC50 entry was “inactive”.

As for `CNC(=O)COC(=O)c1cc2c(C)nn(-c3ccc(F)cc3)c2s1`, the AC50 result was “inactive”.

As for `C=CCNc1nc(Cl)nc(Nc2ccc(OC)cc2)n1`, the AC50 result is “inactive”. Same read-out and setting: next, `CN(Cc1ccco1)c1ccnc(-c2ccoc2)n1`: “inactive”.

For the molecule `Cc1cc(C(F)F)n2ncc(C(=O)NCc3ccccc3C(F)(F)F)c2n1`, the AC50 was 5.01 µM (active). The same measure, in the same setting: next, `N#Cc1cccc(-c2nc3cnc(N4CCOCC4)nc3n(C[C@H]3CCCO3)c2=O)c1`: “inactive”.
